PubChem BioAssay (NCATS)
Inconclusive results are not listed. Activity calls are given as the source filed them. The call rests on the fitted dose curve; in most records, active means well fitted inhibition curve with a large enough effect; inconclusive means small, poorly fitted or top-dose-only effect; inactive means no such curve, though single readings can be large or run the other way.

Assay: HTS Assay for Allosteric Antagonists of the Human D2 Dopamine Receptor: Hit Validation in HTRF (AID 624455);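 further: stable D1 dopamine receptor cell line scored for blocking the D1 response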
Details: Cells stably expressing D1 dopamine receptor, inhibition mode; series mostly up to 46.1 µM; activity, negative = inhibition: at the top concentration
Text: Dopamine receptors (DARs) are involved in the etiology and/or therapy of a number of neuropsychiatric and endocrine disorders. For instance, all receptor-based antiparkinsonian drugs work via stimulating the D2 DAR subtype whereas all FDA-approved antipsychotic agents are antagonists of this receptor. […] There are three different types of allosteric modulators that we are seeking, two of which will stimulate or augment receptor signaling, allosteric agonists and potentiators, while the third, allosteric antagonists, will attenuate receptor signaling. The present primary screening assay measures compound antagonism after an EC80 addition of dopamine by tracking calcium flux in a […], inducible Hek293 Trex D2 cell line. This assay measures activity of the hits in the D1 HTRF assay.
NIH Chemical Genomics Center [NCGC]
NIH Molecular Libraries Probe Centers Network [MLPCN]
Assay Submitter (PI): David Sibley
Cells stably expressing the D1 dopamine receptor will be run in an HTRF assay and compounds will be examined for the ability to inhibit the D1 mediated response.
On the % scale 0 is the no-effect control and ±100 the full control effect.

| Structure (SMILES) | activity, negative = inhibition | outcome |
| --- | --- | --- |
| OCCN1CCN(CCCN2c3ccccc3Sc3ccc(Cl)cc32)CC1 | 16.8% (inactive) | – |
| OCc1cc(C(O)CNCCCCCCOCCCCc2ccccc2)ccc1O (stereo not given) | -5.34% (inactive) | – |
| C[C@]12C[C@H](O)[C@H]3[C@@H](CCC4=CC(=O)CC[C@@]43C)[C@@H]1CC[C@@H]2C(=O)CO | -5.27% (inactive) | – |
| CC(C)C(=O)c1c(C(C)C)nn2ccccc12 | -6.8% (inactive) | – |
| CC(CN1c2ccccc2Sc2ccccc21)N(C)C (stereo not given) | 15.4% (inactive) | – |
| NC(=O)c1ncn([C@@H]2O[C@H](CO)[C@@H](O)[C@H]2O)n1 | -7.35% (inactive) | – |
| CSc1ccc2c(c1)N(CCC1CCCCN1C)c1ccccc1S2 (stereo not given) | 6.71% (inactive) | – |
| COC(=O)C1=C(C)NC(C)=C(C(=O)OC)C1c1ccccc1[N+](=O)[O-] | -0.212% (inactive) | – |
| CCCn1cnc2c1c(=O)n(CCCCC(C)=O)c(=O)n2C | -26.1% (inactive) | – |
| C[C@]12CC[C@@H]3c4ccc(O)cc4CC[C@H]3[C@@H]1CCC2=O | -4.51% (inactive) | – |
| CNCCC(Oc1ccc(C(F)(F)F)cc1)c1ccccc1 (stereo not given) | 1.52% (inactive) | – |
| Nc1ncnc2c1ncn2[C@@H]1O[C@H](CO)[C@@H](O)[C@H]1O | -6.86% (inactive) | – |
| C[C@](N)(Cc1ccc(O)cc1)C(=O)O | 5.73% (inactive) | – |
| CNC(=O)Oc1ccc2c(c1)[C@]1(C)CCN(C)[C@@H]1N2C | -2.98% (inactive) | – |
| CCN(CC)CCNC(=O)c1cc(Cl)c(N)cc1OC | -2.02% (inactive) | – |
| NC1CCN(c2cccc(Cl)n2)CC1 | -7.01% (inactive) | – |
| CC(C)(C(=O)O)c1ccc(C(O)CCCN2CCC(C(O)(c3ccccc3)c3ccccc3)CC2)cc1 (stereo not given) | 5.46% (inactive) | – |
| CCN(CC)CCOC(=O)C1(C2CCCCC2)CCCCC1 | -6.53% (inactive) | – |
| C#CCN(C)Cc1ccccc1 | -2.54% (inactive) | – |
| CCCCCCCCCCCCCCCC(=O)NCCO | -0.448% (inactive) | – |

| Structure (SMILES) | activity, negative = inhibition | outcome |
| --- | --- | --- |
| O=C1N=C(O)CN1/N=C/c1ccc(-c2ccc([N+](=O)[O-])cc2)o1 | 0.708% (inactive) | – |
| CC1=C(/C=C/C(C)=C/C=C/C(C)=C/C(=O)O)C(C)(C)CCC1 | -3.75% (inactive) | – |
| CN(C)CC[C@@H](c1ccc(Cl)cc1)c1ccccn1 | 2.11% (inactive) | – |
| CC[C@H]1CN2CCc3cc(OC)c(OC)cc3[C@@H]2C[C@@H]1C[C@H]1NCCc2cc(OC)c(OC)cc21 | 5.43% (inactive) | – |
| CN(C)CCC=C1c2ccccc2CCc2ccccc21 | 0.0708% (inactive) | – |
| C=Cc1c(C)c2cc3[nH]c(cc4nc(cc5nc(cc1[nH]2)C(C)=C5CCC(=O)O)C(CCC(=O)O)=C4C)c(C)c3C=C | -27.8% (inactive) | – |
| N=c1c[n+](N2CCOCC2)[n-]o1 | 5.24% (inactive) | – |
| CC(C)(C)c1onc(OCP(=O)(O)O)c1CC(N)C(=O)O (stereo not given) | – | inactive |
| COCCOC(=O)C1=C(C)NC(C)=C(C(=O)OC/C=C/c2ccccc2)C1c1cccc([N+](=O)[O-])c1 (stereo not given) | -4.69% (inactive) | – |
| CSc1ccc2c(c1)C(N1CCN(C)CC1)Cc1ccccc1S2 (stereo not given) | 1.14% (inactive) | – |
| CC1=C(CC(=O)O)c2cc(F)ccc2/C1=C\c1ccc(S(C)=O)cc1 (stereo not given) | -1.37% (inactive) | – |
| CN(C)CCOC(C)(c1ccccc1)c1ccccn1 (stereo not given) | 0.708% (inactive) | – |
| CN(C)CCCN1c2ccccc2CCc2ccccc21 | 8.5% (inactive) | – |
| Cc1cc(N)c2ccccc2[n+]1CCCCCCCCCC[n+]1c(C)cc(N)c2ccccc21 | 3.44% (inactive) | – |
| CCN(CC)C(C)CN1c2ccccc2Sc2ccccc21 (stereo not given) | 8.07% (inactive) | – |
| COc1ccc(Cl)cc1C(=O)NCCc1ccc(S(=O)(=O)NC(=O)NC2CCCCC2)cc1 | 2.55% (inactive) | – |
| CNCCCC1c2ccccc2C=Cc2ccccc21 | 2.7% (inactive) | – |
| CN1CCN(C2Cc3ccccc3Sc3ccc(Cl)cc32)CC1 (stereo not given) | 7.11% (inactive) | – |
| NC(N)=NCCC[C@H](N)C(=O)O | -1.4% (inactive) | – |
| Nc1cc(=O)[nH]c(N)n1 | -2.56% (inactive) | – |
